Results reported in PubChem BioAssay (NCI).
This is part of a sample that, as a whole, favours compounds with a hit. Of some 79,000 tested, about 15% had one in any assay. Rule as the data show it: active = growth inhibition above about 70%; inactive = the rest.

Key:
[1] = NCI Yeast Anticancer Drug Screen. Data for the rad50 strain (AID 155);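 also: 0% = growth of vehicle-only cultures of the same strain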; details: S. cerevisiae rad50 strain growth inhibition; at 50.0 µM; stronger effect = higher value
Method in brief: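 Compounds were tested on a yeast strain with an engineered DNA damage repair alteration; the reported value is growth inhibition normalised to vehicle treatment.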

[2] = NCI Yeast Anticancer Drug Screen. Data for the mec2-1 strain (AID 157); details: S. cerevisiae mec2-1 strain, at 50.0 µM, stronger effect = higher value
Method in brief: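 Readout is yeast growth inhibition, normalised to vehicle-treated controls, in the mec2-1 strain exposed to compound.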

[3] = NCI Yeast Anticancer Drug Screen. Data for the sgs1 mgt1 strain (AID 161);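 also: 0% = growth of cultures given vehicle only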; details: S. cerevisiae sgs1 mgt1 strain, at 50.0 µM, stronger effect = higher value
Method in brief: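 Compounds are added to genetically altered yeast, and growth is compared with cultures given vehicle alone to give percent inhibition.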

[4] = NCI Yeast Anticancer Drug Screen. Data for the cln2 rad14 strain (AID 165);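 also: 0% = growth equal to vehicle treated cultures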; details: S. cerevisiae cln2 rad14 strain, at 50.0 µM, stronger effect = higher value
Method in brief: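 Relative to vehicle controls, growth inhibition of compound-treated cln2 rad14 yeast was recorded.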

[5] = NCI Yeast Anticancer Drug Screen. Data for the bub3 strain (AID 167); details: S. cerevisiae bub3 mutant strain, at 50.0 µM, stronger effect = higher value
Method in brief: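 Growth of a checkpoint-deficient yeast mutant is measured after compound exposure. Values represent inhibition relative to vehicle.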

[6] = NCI Yeast Anticancer Drug Screen. Data for the mlh1 rad18 strain (AID 175); details: S. cerevisiae mlh1 rad18 strain growth inhibition; at 50.0 µM; stronger effect = higher value
Method in brief: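 Test agents were incubated with a yeast strain of defined genotype (DNA damage repair defect). Inhibition of growth was derived by comparison with vehicle-exposed cultures.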

Measured: growth inhibition

C=CCOC(=O)CC(=C)C(=O)OCC=C
inactive: [1] 8.5% | [2] 26.4% | [3] -8.95% | [4] -4.7% | [5] -5.65% | [6] -3.55%

O=C(c1ccccc1)C1(Br)CCCCC1
inactive: [1] -2.1% | [2] 11.7% | [3] 19.8% | [4] -8.8% | [5] 15% | [6] 15.9%

C1CCC2(CC1)OCCS2
inactive: [1] 24.6% | [2] 1.6% | [3] 11.2% | [4] 7.8% | [5] -1.45% | [6] 6.15%

COC(=O)C1=C(C(=O)OC)C2CCC1O2
inactive: [1] -0.5% | [2] -6% | [3] -0.4% | [4] -11.7% | [5] 8.35% | [6] -17.6%

N#CCCNC(CC(=O)O)C(=O)O (stereo unspecified)
inactive: [1] 10.7% | [2] 1.55% | [3] 14.4% | [4] -13.2% | [5] 0.5% | [6] -4.85%

CCCCOC(=O)c1c2nc3c(C(=O)OCCCC)ccc(C)c3oc-2c(C)c(=O)c1NC(C)=O
inactive: [1] 19.4% | [2] 5.1% | [3] 6.95% | [4] 4.9% | [5] -5.3% | [6] 5.2%

Nc1cccc2c1CCC=C2
inactive: [1] -0.05% | [2] -6.5% | [3] -3.55% | [4] -6% | [5] 7.6% | [6] -1.9%

CC(C)(O)CC(O)(C(F)(F)F)C(F)(F)F
inactive: [1] 14.3% | [2] -0.95% | [3] -3.25% | [4] -20.3% | [5] 3.35% | [6] 1.9%

C1=C(c2ccccc2)CCCC1
inactive: [1] 17.1% | [2] 3.55% | [3] 4.2% | [4] 14.4% | [5] -9.4% | [6] 4.45%

O=C(NCc1ccccc1)C1CCN(Cc2c[nH]c3ccccc23)CC1
inactive: [1] -0.3% | [2] -4.4% | [3] 3.15% | [4] 16.5% | [5] 1.7% | [6] 28.7%

COc1ccccc1/C=N\NC(C)=O
inactive: [1] -9.9% | [2] 6.05% | [3] 5.35% | [4] 2.25% | [5] 6.05% | [6] -14.7%

Cc1nn(C(=O)c2ccccc2O)c2c1C(c1ccc(O)cc1)SC(N)=N2 (stereo unspecified)
inactive: [1] 16.1% | [2] 1.95% | [3] 29.4% | [4] 1.65% | [5] 43.6% | [6] 6.65%

CC1(C)CC2(C)Sc3ccccc3N2C(=S)N1 (stereo unspecified)
inactive: [1] -35.6% | [2] -2.15% | [3] 13.8% | [4] -19.6% | [5] -0.75% | [6] 17.9%

O=C(c1ccccc1)N1CC2CCC1CN2C(=O)c1ccccc1
inactive: [1] 15.8% | [2] 15.2% | [3] 4% | [4] 6.95% | [5] 42.7% | [6] -8.45%

COc1ccc(Cc2cc(OC)c(OC)c(OC)c2)cc1
inactive: [1] 13.2% | [2] -0.3% | [3] 7.7% | [4] 0% | [5] 31.8% | [6] -27.6%

COC(=O)/C=C(C)/C=C/c1cc(C(C)=O)c(C)o1
inactive: [1] -2.25% | [2] -2.95% | [3] 7.85% | [4] -12.3% | [5] 29.6% | [6] -7.05%

N=c1sc2ccccc2n1CC(=O)O
inactive: [1] 2.2% | [2] -16.5% | [3] -13.3% | [4] -22.6% | [5] 3.85% | [6] -41.2%

CC(C)(C)c1cc(C[N+](C)(C)[O-])c(O)c(-c2ccccc2)c1
inactive: [1] -0.65% | [2] -26.2% | [3] 2.05% | [4] -19.2% | [5] 6.35% | [6] -13.6%

COc1ccc(N2C(=O)/C(=C/c3ccc(N(CCC#N)CCC#N)cc3C)N=C2c2cc([N+](=O)[O-])ccc2Cl)cc1
inactive: [1] -13.2% | [2] 0.95% | [3] 1.5% | [4] -5.55% | [5] -13.9% | [6] 1.85%

Cc1ccnc(N(C)CCN2CCCCC2)c1
inactive: [1] 2.75% | [2] 8.15% | [3] 7.3% | [4] -34.5% | [5] 12.4% | [6] -20.8%

O=C(O)CCc1cccc2ccccc12
inactive: [1] 30.1% | [2] 10.8% | [3] 32.7% | [4] 14.4% | [5] 3.35% | [6] 35.3%

O=C1CCN(C(=O)C2=CC(=O)OC2)C1
inactive: [1] -15.2% | [2] -1.8% | [3] -5.1% | [4] -33.6% | [5] 5.15% | [6] -2.2%

CC1CCOC(/C=C/c2ccccc2)O1 (stereo unspecified)
inactive: [1] -7.9% | [2] -6.7% | [3] 5.7% | [4] 30.1% | [5] 40.8% | [6] -1.75%

Fc1ccc(NC(=S)Nc2ccc(F)cc2)cc1
inactive: [1] -19.4% | [2] -5.8% | [3] -10.7% | [4] -6.65% | [5] 15.1% | [6] 3.4%

COc1cc(C2c3cc4c(cc3C(OC(=O)C[n+]3ccccc3)C3COC(=O)C23)OCO4)cc(OC)c1OC (stereo unspecified)
inactive: [1] 28.7% | [2] -9.15% | [3] 1.7% | [4] -4.75% | [5] 18.8% | [6] 16.5%

Cc1[nH]c(=O)[nH]c(=O)c1/C=C/C(=O)NC(CO)CS(C)=O (stereo unspecified)
inactive: [1] -1.5% | [2] -7.15% | [3] 0.75% | [4] 6.1% | [5] 0.75% | [6] 7.05%

NCCSSC/C=C\CSSCCN
inactive: [1] 2.65% | [2] 1.5% | [3] -24.1% | [4] 16.2% | [5] -15.8% | [6] -12.9%

CCOc1ccc(CC(=O)Nc2cc([N+](=O)[O-])ccc2NCCN(CC)CC)cc1
inactive: [1] -18.2% | [2] -10.4% | [3] -8.6% | [4] -53.8% | [5] 0.2% | [6] -3.85%

Cc1ccc(C(O)(c2ccc(C)cc2)C2CCCCC2=C(c2ccccc2)c2ccccc2)cc1 (stereo unspecified)
inactive: [1] 10.8% | [2] 3.45% | [3] -14.2% | [4] -7.35% | [5] -0.25% | [6] 15.2%

CC(CCc1ccccc1)N(C)C(=O)CNC(=O)CN1C(=O)c2ccccc2C1=O (stereo unspecified)
inactive: [1] -18.9% | [2] 1.35% | [3] 6.85% | [4] -1.25% | [5] -15.1% | [6] -6.9%

ClC(Cl)=C(c1ccccc1)c1ccccc1
inactive: [1] 30.2% | [2] 22.4% | [3] 36.5% | [4] 7.15% | [5] -4.45% | [6] 16.9%

OCCN1CCN(C2=Nc3cccnc3Nc3cscc32)CC1
inactive: [1] -41.2% | [2] -1.15% | [3] -22.6% | [4] -9.75% | [5] -5.05% | [6] -8.75%

Cc1c(CCOC=O)c(=O)[nH]c2nncn12
inactive: [1] -15.5% | [2] -29.6% | [3] -18.3% | [4] 16.9% | [5] -9.65% | [6] 2.65%

CC(=O)OCC1OC(n2cccnc2=O)C(OC(C)=O)C1OC(C)=O (stereo unspecified)
inactive: [1] -0.55% | [2] 2.75% | [3] 2.25% | [4] 7.8% | [5] 8.7% | [6] 0.9%

CC(C)=CC1C(C(=O)O)C1(C)C (stereo unspecified)
inactive: [1] 5.55% | [2] -13.2% | [3] 3.35% | [4] -2.95% | [5] 8.4% | [6] 10.2%

CCCCNC(=O)c1ccccc1C
inactive: [1] 4.8% | [2] 4.7% | [3] -6.7% | [4] -34.9% | [5] 2.25% | [6] 1.35%
